Assay results reported in PubChem BioAssay AID2061320 (National Center for Advancing Translational Sciences (NCATS), 2025).
Results filed as inconclusive are left out. The source made the active and inactive calls. Calls follow the shape of the dose curve; as a rule, active = well fitted inhibition curve with a large enough effect; inconclusive = small, poorly fitted or top-dose-only effect; inactive = flat fitted curve, though single readings scatter.

test: Identification of antibody-drug conjugate (ADC) payloads which are substrates of ATP-binding cassette drug efflux transporters: ABCG2-H460-MX20 cell line; settings: H460-MX20 (ABCG2) viability, CellTiter-Glo, 48 h; series mostly up to 28.7 µM; activity change, negative = inhibition: at the top concentration
Source text: Antibody-drug conjugates (ADCs) feature an antibody recognizing a specific protein joined to a potent toxic payload. Numerous antibody-drug conjugates have received FDA approval; however, clinical resistance arises. Resistance mechanisms include decreased expression or mutation of the antibody target, impaired payload release, or increased expression of ATP-binding cassette (ABC) efflux transporters associated with multidrug resistance. We therefore sought to characterize the interaction of ABC multidrug transporters with ADC payloads. We performed a high-throughput screen with 27 common ADC payloads using cells lines expressing ABC transporters P-glycoprotein (P-gp, encoded by ABCB1) or ABCG2 (encoded by ABCG2). Confirmatory assays were also performed using cells transfected to express P-gp, ABCG2, or MRP1 (encoded by ABCC1). Several commonly used ADC payloads were substrates of P-gp, including calicheamicin gamma1, monomethyl auristatin E, DM1, and DM4. All the pyrrolobenzodiazepines tested - SJG136, SGD-1882, SG2057, and SG3199 - were substrates of P-gp, ABCG2, and MRP1. […] These findings highlight the risk of transporter-mediated resistance with certain ADC payloads and underscore the importance of selecting payloads that evade ABC transporter recognition in future ADC development.
HEK-293 cells were transfected with empty vector (pcDNA) or vector containing the human ABCB1 (MDR-19), ABCG2 (R-5), or ABCC1 gene (MRP1) and were maintained in EMEM with 2 mg/mL G418 added to maintain transporter expression. The HeLa derivative KB-3-1 and the P-gp overexpressing KB-8-5-11 subline were maintained in DMEM; KB-8-5-11 additionally received 100 ng/mL colchicine. H460 parental cells were obtained from the Division of Cancer Treatment and Diagnosis Tumor Repository, National Cancer Institute at Frederick, MD and were cultured in RPMI. The ABCG2 expressing subline H460 MX20 was generated by selecting H460 cells in 20 nM mitoxantrone. Media in all cases was supplemented with 10% FBS and 1% penicillin-streptomycin. We explored 27 common ADC payloads, in two orthogonal, paired cell line sets-a drug selected and transfected set for each transporter--to identify substrates of the ABC transporters P-gp and ABCG2. Compounds were sourced from Levena Biopharma (San Diego, CA), Selleck Chem (Houston, TX), ChemieTek (Indianapolis, IN), or Microsource Discovery Systems (Gaylordsville, CT). Screening was performed as previously described. Briefly, cells were plated at a density of 500 cells/well in 1536 well plates with compounds added using a 1536-head pin tool (Kalypsys, San Diego CA). Cells were incubated with cytotoxic drugs and processed with CellTiter Glo reagent (Promega, Madison, WI) to determine viability after 48 hours. P-gp substrates were identified by comparing compound activity between paired sets of low-expressing (sensitive) and over-expressing (resistant) cell lines.

| Structure (SMILES) | activity change, negative = inhibition | Potency |
| --- | --- | --- |
| CC[C@H](C)[C@H](NC(=O)[C@H]1CCCCN1C)C(=O)N(C)[C@H](C[C@@H](OC(C)=O)c1nc(C(=O)N[C@@H](Cc2ccccc2)C[C@H](C)C(=O)O)cs1)C(C)C | -25.4% (inactive) | – |
| CC[C@H](C)[C@@H]1NC(=O)CNC(=O)[C@H]2Cc3c([nH]c4cc(O)ccc34)S(=O)C[C@H](NC(=O)CNC1=O)C(=O)N[C@@H](CC(N)=O)C(=O)N1C[C@H](O)C[C@H]1C(=O)N[C@@H]([C@@H](C)[C@@H](O)CO)C(=O)N2 (stereo partly specified) | – | 1.06 µM (active) |
| CC[C@H](C)[C@@H]([C@@H](CC(=O)N1CCC[C@H]1[C@H](OC)[C@@H](C)C(=O)N[C@H](C)[C@@H](O)c1ccccc1)OC)N(C)C(=O)[C@@H](NC(=O)[C@H](C(C)C)N(C)C)C(C)C | – | 0.598 µM (active) |
| COc1cc2cc(C(=O)N3C[C@@H](CCl)c4c3cc(O)c3ccccc43)[nH]c2c(OC)c1OC | – | 0.0021 µM (active) |
| COc1cccc2c1C(=O)c1c(O)c3c(c(O)c1C2=O)C[C@@](O)(C(=O)CO)CC3OC1CC(N2CCOC(OC)C2)C(O)C(C)O1 (stereo partly specified) | – | 0.0084 µM (active) |
| COc1cc2cc(c1Cl)N(C)C(=O)C[C@H](OC(=O)[C@H](C)N(C)C(=O)CCS)[C@]1(C)OC1[C@H](C)C1C[C@@](O)(NC(=O)O1)[C@H](OC)/C=C/C=C(\C)C2 (stereo partly specified) | – | 15 µM (active) |
